Source: PubChem BioAssay
ASM inhibitor – blocks human secretory acid sphingomyelinase; P17405; placental ASM, HMU-PC fluorogenic substrate, 60 min; Potency, µM (doses to about 57.5 µM), most hits filed as inhibitors; 340,000 tested, 0.006% active
Target sequence (P17405 47-631 limits assumed): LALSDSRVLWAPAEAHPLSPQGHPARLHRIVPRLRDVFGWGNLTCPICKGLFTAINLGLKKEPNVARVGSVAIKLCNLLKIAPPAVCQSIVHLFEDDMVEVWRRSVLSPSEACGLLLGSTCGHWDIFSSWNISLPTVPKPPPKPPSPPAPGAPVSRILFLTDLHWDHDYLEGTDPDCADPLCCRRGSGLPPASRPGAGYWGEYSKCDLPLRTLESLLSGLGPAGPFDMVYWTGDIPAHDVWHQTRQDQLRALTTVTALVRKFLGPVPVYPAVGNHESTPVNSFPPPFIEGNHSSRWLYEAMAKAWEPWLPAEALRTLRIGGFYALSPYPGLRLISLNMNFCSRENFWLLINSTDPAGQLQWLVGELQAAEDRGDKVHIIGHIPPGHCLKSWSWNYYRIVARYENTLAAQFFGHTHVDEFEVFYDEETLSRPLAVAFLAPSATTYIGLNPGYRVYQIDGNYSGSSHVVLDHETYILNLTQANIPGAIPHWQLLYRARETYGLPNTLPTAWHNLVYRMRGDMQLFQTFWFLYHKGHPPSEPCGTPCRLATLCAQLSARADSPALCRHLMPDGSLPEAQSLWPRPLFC
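Human placenta-derived ASM preincubated with compound 10 min at room temperature, then reacted with 9 uM (final) fluorogenic HMU-PC substrate for 60 min at 37 C. Stop solution raises pH to 10; fluorescence read at Ex 386/Em 447 nm.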
TGFb inhibitor – blocks TGF-b signaling; Potency, µM (highest dose often 46.1 µM), most hits filed as inhibitors; 410,000 tested, 1.2% active; HepG2 CAGA-GFP TGF-b/SMAD3 reporter, GFP fluorescence, 18 h; TGF-beta stimulated, 500 pg/mL final; note: nearly all actives have a fitted effect of over 65% in size
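Using HEPG2 CAGA-GFP reporter cells at 1000 cells/well, we pinned test compounds, stimulated with recombinant TGF-beta (500 pg/mL final) and measured total well GFP after 18 h.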
TDP1 cell CPT – DT40-hTDP1 cell growth loss with CPT; 420,000 tested, 12% active; Potency, µM (top dose mostly 46.2 µM), actives largely listed as inhibitors; chicken DT40 Tdp1-/-;hTDP1 cells + 20 nM CPT, ATP luminescence, 48 h; note: nearly all actives have a fitted effect of over 55% in size
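Chicken DT40 Tdp1-/- cells complemented with human TDP1, 400 cells/well, exposed to compounds plus 20 nM camptothecin for at least 48 h at 37 C; viability read as ATP content by CellTiter-Glo luminescence.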
IL-1B inflam inh – blocks inflammasome-driven IL-1 beta release. 360,000 tested, 4.7% active. activity change, % at 57.5 µM. THP-1 LPS/ATP IL-1B secretion, AlphaLISA, 16 h; active compounds read low. AID 743279; in the data active = activity change below about -50%; inconclusive = mostly about -30% to -49%
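Secreted IL-1B measured by AlphaLISA bead assay after 16 h compound exposure of THP-1 cells; compounds (final up to 57.5 uM) added 1 h before LPS (250 ng/mL) and ATP (1.25 mM) stimulation; lower signal means less secretion.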
HepG2 tox – HepG2 cytotoxicity, counter-screen for TGF-b inhibitors. Potency, µM (titrated, usually from 46.1 µM), most hits filed as cytotoxic. AID 588856. 410,000 tested, 0.76% active. HepG2 CAGA-GFP viability, ATP luminescence, 18 h
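HepG2 CAGA-GFP cells (1000/well, DMEM with 1% FBS) received compound, then TGF-beta at 500 pg/mL final, and were incubated 18 hours at 37 degrees C. Viability was read by CellTiter-Glo luminescence. Media-only wells were set as complete cell-killing and DMSO as no toxicity.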
DT40 TDP1 no CPT – qHTS for Inhibitors of human tyrosyl-DNA phosphodiesterase 1 (TDP1): qHTS in cells in absence of CPT | DT40 Tdp1-/- hTDP1 cells, no CPT, ATP luminescence, 48 h | Potency, µM (top dose mostly 46.2 µM), usual class: inhibitors | 420,000 tested, 15% active; note: nearly all actives have a fitted effect of over 55% in size
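A cellular qHTS used chicken DT40 cells lacking endogenous Tdp1 but carrying stably transfected human TDP1. Compounds were applied without camptothecin, and cell growth kinetics were judged by ATP-dependent luminescence after ≥48 hr.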
Each line names hits and unclear results; the compound was inactive in the other large screens. The list is not random: actives were taken first. Their share in the collection is about 19%. Unless noted, calls come from the whole dose curve; as a rule, active = well fitted curve in the direction sought with a large enough effect; inconclusive = small, poorly fitted or top-dose-only effect, or another doubt; inactive = no such curve, though single readings can be large; an effect the other way counts as inactive or inconclusive.

Cc1ccc2nc(=O)c(NNc3ccccc3)cnc2c1	TDP1 cell CPT inconclusive, DT40 TDP1 no CPT 10µM
CCOc1ccccc1CNC(=O)c1cnc2sc(N3CCCCCC3)nn2c1=O	TDP1 cell CPT inconclusive, DT40 TDP1 no CPT inconclusive (no result: ASM inhibitor, IL-1B inflam inh)
CCOc1ccc(NS(=O)(=O)c2cccc(C(=O)NCC3(N(C)C)CCCCC3)c2)cc1	DT40 TDP1 no CPT inconclusive
CC(=O)Nc1ccc(C=C(C#N)c2ccc(C)cc2)cc1	DT40 TDP1 no CPT inconclusive (no result: ASM inhibitor)
CC(C#N)(Nc1ccc(Cl)cc1)c1cccnc1 (stereo unspecified)	none
COc1ccc2c(c1)c(=O)c(S(=O)(=O)c1ccc(C)c(C)c1)cn2CC(=O)Nc1ccccc1	DT40 TDP1 no CPT inconclusive (no result: ASM inhibitor, IL-1B inflam inh)
O=C(Cn1c2[n+](c3ccc(C(F)(F)F)cc31)CCCCC2)c1ccc2c(c1)OCCO2	TDP1 cell CPT inconclusive, DT40 TDP1 no CPT 21µM
COC(=O)C(C)Sc1ncnc2c1c(-c1ccccc1)cn2-c1ccc(OC)cc1 (stereo unspecified)	TDP1 cell CPT inconclusive
CC(=O)Nc1cccc(NC(=O)CSc2ncc(C(=O)Nc3ccccc3)c(=O)n2C)c1	TGFb inhibitor inconclusive, TDP1 cell CPT 5.8µM, IL-1B inflam inh -100.1, DT40 TDP1 no CPT 8.2µM
CS(=O)(=O)NNC(=O)Cn1nnc(-c2ccc(OCc3ccccc3Cl)cc2)n1	none
CN1C(=O)[C@@H]2C[C@@]3([C@@]45C[C@H]6C(=O)N(C)[C@@H](Cc7ccccc7)C(=O)N6[C@@H]4Nc4ccccc45)c4ccccc4N[C@H]3N2C(=O)[C@@H]1Cc1ccccc1	TGFb inhibitor inconclusive, TDP1 cell CPT inconclusive, DT40 TDP1 no CPT inconclusive
CSCCOC(=O)c1[nH]c2c(c1C)C(=O)CC(c1ccco1)C2 (stereo unspecified)	TGFb inhibitor inconclusive, TDP1 cell CPT 0.731µM, DT40 TDP1 no CPT 0.82µM
Cc1ccc(C)c(S(=O)(=O)/N=C(/Nc2ccccc2)c2ccccc2)c1	TDP1 cell CPT inconclusive, DT40 TDP1 no CPT inconclusive
Cc1ccccc1OC(=O)CSc1nnc(-c2ccc3c(c2)OCO3)o1	TGFb inhibitor inconclusive (no result: ASM inhibitor, IL-1B inflam inh)
O=C(CC1SC(N2CCCC2)=NC1=O)Nc1ccc(C(=O)Nc2ncccc2O)cc1 (stereo unspecified)	TGFb inhibitor inconclusive, TDP1 cell CPT 14.6µM, DT40 TDP1 no CPT 10.3µM
Cc1ccc(-n2nc3c(c2NC(=O)c2c(-c4ccccc4Cl)noc2C)CSC3)cc1	TDP1 cell CPT 26µM, DT40 TDP1 no CPT inconclusive
CCCCN(CCCC)C1=C(C(=O)c2ccccc2)N(CC)S(=O)(=O)c2ccccc21	TDP1 cell CPT 13µM, DT40 TDP1 no CPT 26µM (no result: ASM inhibitor, IL-1B inflam inh)
CC(C)(C)c1ccc(OCCC(=O)Nc2cccc(S(=O)(=O)NC3=NCCCCC3)c2)cc1	TGFb inhibitor inconclusive, TDP1 cell CPT 23.1µM, DT40 TDP1 no CPT 23.1µM
Cc1ccc(S(=O)(=O)N2CCC(C(=O)N[C@@H](C)C(=O)NC3CCCCC3)CC2)cc1	none
N#Cc1ccccc1Sc1ccccc1C(=O)NCC(c1ccco1)N1CCCCC1 (stereo unspecified)	TDP1 cell CPT inconclusive, DT40 TDP1 no CPT inconclusive
Cc1ccc(-c2noc(-c3c(C)noc3C)n2)cc1	HepG2 tox 0.891µM
CCCNC(=O)C(Cc1ccccc1)NC(=O)c1cccc([N+](=O)[O-])c1 (stereo unspecified)	none
COCCNC(=O)C1CCN(Cc2cc3ccccc3n2Cc2ccc(C)cc2)CC1	TGFb inhibitor inconclusive, TDP1 cell CPT 16µM, DT40 TDP1 no CPT 21µM (no result: ASM inhibitor, IL-1B inflam inh)
CCCN(CC1CCCO1)C(=O)CCc1nnc(CCc2ccc(OC)cc2)o1 (stereo unspecified)	TDP1 cell CPT 23µM, DT40 TDP1 no CPT inconclusive
Cc1cc(F)ccc1S(=O)(=O)N(C(=O)c1ccncc1)c1ccc(OC(=O)c2ccncc2)cc1	TDP1 cell CPT 23µM, DT40 TDP1 no CPT 15µM
COc1ccc(CNCc2ccc(C)cc2)c(OC)c1	TDP1 cell CPT inconclusive, DT40 TDP1 no CPT inconclusive
CCO[C@H]1c2c(ccc3ccc(=O)oc23)OC(C)(C)[C@H]1O	none
CCOc1ccccc1C1N=C(N)Nc2nc3ccccc3n21 (stereo unspecified)	TGFb inhibitor inconclusive (no result: ASM inhibitor, IL-1B inflam inh)
O=C(NCC(=O)N1CCN(c2ccccn2)CC1)c1ccc(Br)o1	none
